KAT2A inh: qHTS Assay for Inhibitors of GCN5L2; GCN5L2 HAT assay, ThioGlo1 CoA-SH fluorescence; AID 504327, 2011; Potency, µM (highest dose often 58.9 µM), without a hit: at the highest dose activity change, negative = inhibition, most hits filed as inhibitors; actives 0.21% (n = 390,000); also: potency is read from the fitted curve at half-maximal effect; % is scaled to controls: 0 for no effect and ±100 for the full control effect
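Titration-based screen in which CoA formation is detected via maleimide probe ThioGlo1 (50uM) turning fluorescent on thiol reaction; substrates H3(1-25) 75uM and acetyl-CoA 70uM, GCN5L2 20nM, 20 min incubation at room temperature.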
HP1b binding inh: HTS for Inhibitors of HP1-beta Chromodomain Interactions with Methylated Histone Tails. actives 0.56% (n = 390,000). Chromobox protein homolog 1 (Homo sapiens), P83916. Potency, µM (titrated, usually from 114 µM), for inactives: top-dose activity change, negative = inhibition, actives largely listed as inhibitors. AID 540317, 2011. AlphaScreen HP1-beta / biotin-H3K9me3 peptide binding; also: potency is read from the fitted curve at half-maximal effect; nearly all actives have a fitted effect of over 70% in size
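AlphaScreen: HP1-beta (50 nM) preformed 30 min with biotin-H3(1-18)K9me3 peptide (50 nM) in PBS pH 7.4, 0.01% Tween-20. Compound added for 30 min at RT, then streptavidin donor/nickel chelate acceptor beads (10 ug/mL) for 30 min.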
JMJD2A Tudor: qHTS Assay for Inhibitors of JMJD2A-Tudor Domain; Lysine-specific demethylase 4A (Homo sapiens), O75164; AlphaScreen JMJD2A-Tudor / H3K4me3 peptide binding; Potency, µM (doses to about 114 µM), for the others: at the top dose activity change, negative = inhibition, hits mostly inhibitors; actives 4.4% (n = 390,000); AID 504339, 2011; also: potency is read from the fitted curve at half-maximal effect; % is scaled to controls: 0 for no effect and ±100 for the full control effect; nearly all actives have a fitted effect of over 50% in size
BAZ2B inh: qHTS Assay for Inhibitors of BAZ2B; Bromodomain adjacent to zinc finger domain protein 2B (Homo sapiens), Q9UIF8; actives 4.4% (n = 360,000); AlphaScreen BAZ2B-H3K14Ac peptide displacement; Potency, µM (titrated, usually from 114 µM), for inactives: at the top dose activity change, negative = inhibition, usual class: inhibitors; also: potency is read from the fitted curve at half-maximal effect; % is scaled to controls: 0 for no effect and ±100 for the full control effect; nearly all actives have a fitted effect of over 60% in size
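AlphaScreen luminescence quantifies BAZ2B engagement of H3K14Ac peptide; the protein and biotinylated peptide are both at 50 nM final, buffer PBS pH 7.4 with 0.01% Tween-20, all steps at room temperature.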
PLK1 PBD block: qHTS for Inhibitors of PLK1-PDB (polo-like kinase 1 - polo-box domain): Primary Screen | AID 720504, 2013 | Serine/threonine-protein kinase PLK1 (Homo sapiens), P53350 | Plk1 PBD binding of FITC phosphopeptide, fluorescence polarization | Potency, µM, without a hit: max response, negative = inhibition, usual class: inhibitors | actives 2.8% (n = 360,000); also: potency is read from the fitted curve at half-maximal effect; series mostly up to about 57 µM; % is scaled to controls: 0 for no effect and ±100 for the full control effect; nearly all actives have a fitted effect of over 65% in size
PI5P4Ka inh: qHTS for Inhibitors of phosphatidylinositol 5-phosphate 4-kinase (PI5P4K); actives 1.2% (n = 330,000); PI5P4Kalpha enzyme, ADP-Glo luminescence, 60 min; hits give low values; Phosphatidylinositol 5-phosphate 4-kinase type-2 alpha (Homo sapiens), P48426; max response, %; active = max response of -50% or lower; inconclusive = between -30% and -50%; inactive = -30% or higher; also: value at the top dose of about 77 µM; % is scaled to controls: 0 for no effect and ±100 for the full control effect
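PI5P4Kalpha ADP-Glo assay; 5 microM ATP final; 60 min RT reaction; HEPES pH 7.4/EGTA/CHAPS, 5% DMSO; controls lacking substrate or enzyme; luminescent end-point.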
* hit, by the source's call; ? = inconclusive; . = no result shown; ! = not active in a repeat; [ ] = remark or other dose. The list is not random: actives were taken first. Their share in the collection is about 7%. Unless noted, calls follow the shape of the dose curve; as a rule, active = well fitted curve in the direction sought with a large enough effect; inconclusive = small, poorly fitted or top-dose-only effect, or another doubt; inactive = no such curve, though single readings can be large; an effect the other way counts as inactive or inconclusive.

SMILES | KAT2A inh | HP1b binding inh | JMJD2A Tudor | BAZ2B inh | PLK1 PBD block | PI5P4Ka inh
O=Cc1ccccc1OCCOc1ccccc1C=O | -4% | 40% | -3% | -7% | -12% | .
COc1ccc(CNC(=O)c2ccc(N3CCCC3)c(NC(=O)NCc3ccc(C)cc3)c2)cc1 | -5% | 5% | -32% | -28% | . | .
COc1ccc(C2C(=O)N(C3CCC(C)CC3)CC(=O)N2CCc2ccccc2)cc1OC (stereo not drawn) | 1% | -8% | -20% | -4% | . | .
COc1ccc(N2COC3c4cccc5cccc(c45)C32)cc1 (stereo not drawn) | -9% | -38% | 63µM* | 45µM* | -3% | -2
COc1cc(CN2CCN(Cc3ccco3)CC2)cc(OC)c1 | 3% | ? | 0.79µM* | 25µM* | -17% | 2
CNC(=O)C[C@H]1C(=O)N(C2CCCCC2)C[C@@H]1CSC | . | . | . | . | -5% | 1
CN(C(=O)CSc1cn(CC(=O)N2CCOCC2)c2ccccc12)c1ccccc1 | 0% | 8% | -11% | -3% | 12µM* | -21
O=C1OCC/C1=C\c1ccc(O)cc1 | 1% | 40% | 3% | 5% | -7% | 2
Clc1cccc(N2CCN(Cc3ccc(Br)o3)CC2)c1 | -8% | ? | 28µM* | ? | -8% | 15
O=C(CSc1nc(-c2ccccc2)no1)N1CCN(c2ccccc2F)CC1 | 3% | 35% | 20µM* | 9% | . | .
O=C(CNC(=S)N(CCCN1CCOCC1)Cc1cccs1)N1CCCCCC1 | -2% | 3% | -13% | -5% | -14% | -4
Cc1ccc(Cn2c(S(=O)(=O)O)nc3ccccc32)cc1 | 1% | -9% | -24% | -38% | 24µM* | -23
Cc1ccccc1CN(C)CC(=O)Nc1cccc(S(=O)(=O)N(C)c2ccccc2)c1 | -14% | 5% | 79µM* | -4% | 27µM* | 4
CCCCSc1nnc(CSc2ncccn2)n1C | -7% | 28% | 0% | 2% | -4% | 8
CC(/C=C1\SC(=S)N(NC(=O)c2cccc(O)c2)C1=O)=C\c1ccccc1 | -16% | ? | 22µM* | 11µM* | -8% | -14
O=C(NCc1ccccc1)C(=O)NCC1COc2ccccc2O1 (stereo not drawn) | 0% | 45% | -3% | 0% | -13% | -5
Cc1ccc(NC(=S)NNC(=O)c2ccc(N3CCOCC3)c([N+](=O)[O-])c2)cc1Cl | -6% | ? | 25µM* | ? | -26% | -7
CCOC(=O)N1CCN(C(=O)C[C@@H]2C[C@@]3(C(=O)OC)CCCCC=C3N(Cc3ccc(Cl)cc3Cl)C2=O)CC1 | . | . | . | . | -6% | 11
COc1ccc(N(CC(=O)NCCc2cccc(C)c2)S(=O)(=O)c2c(C)nn(C)c2C)cc1 | -3% | 34% | -6% | . | . | .
Cc1cccc(Nc2nc(-c3ccc4c(c3)OCCO4)cs2)c1 | -5% | -35% | ? | 50µM* | -8% | -3
COc1cc(C=NNc2ccccc2[N+](=O)[O-])cc(OC)c1OC | . | . | . | . | -8% | 2
COc1ccccc1CNC(=O)c1cc(S(=O)(=O)N2CCN(c3ccccc3)CC2)ccc1Cl | . | 14% | -20% | . | 3% | 3
CCCc1cc(=O)[nH]c(SCC(=O)c2c[nH]c3ccccc23)n1 | -3% | ? | -20%[11.4 µM] | -12% | 19µM* | -21
COc1ccc(CN(C)CC(=O)NCC(=O)Nc2c(C)cccc2C)cc1 | -3% | 23% | -4% | 12% | 8% | -3
CC(=O)Nc1nc(SCc2ccc(Cl)cc2Cl)n[nH]1 | -1% | 37% | -19% | -20% | 0% | -1
SMILES | KAT2A inh | HP1b binding inh | JMJD2A Tudor | BAZ2B inh | PLK1 PBD block | PI5P4Ka inh
OCCN1CCN(C(=S)c2ccc(Cl)c(Cl)c2)CC1 | -15% | ? | 56µM* | 8% | 4.7µM* | .
COc1ccc(N2CCN(CC(O)COc3ccc4c(c3)CCC4)CC2)cc1 (stereo not drawn) | -1% | ? | 56µM* | 35µM* | -10% | -7
COc1ccc(Cc2nc3ccc(C(=O)N4CCCCC4CCO)cc3o2)cc1 (stereo not drawn) | -4% | 18% | ? | -5% | 27µM* | -2
O=C(Cc1cccs1)NCCc1ccc(Cl)cc1 | -4% | 34% | 9% | -27% | 1% | 1
FC(F)(F)c1ccc2c(c1)ncc1c(-c3ccccc3)nn(-c3ccccc3)c12 | 0% | 22% | -1% | . | . | .
CCOc1ccccc1C(=O)NCc1nc2cccnc2n1Cc1ccc(C)cc1 | 2% | 14%[57 µM] | -9% | 1% | . | .
CCN(CC)C(=O)Cn1c(=O)n(-c2ccc(Cl)cc2)c(=O)c2c3c(sc21)CCC3 | -3% | 15% | -14% | 5% | . | .
CC1CCCC(N2CCN(C(=O)c3cccc(F)c3)CC2)C1 (stereo not drawn) | -4% | ? | 4.5µM* | 50µM* | -3% | .
CC(CNC(=O)c1cc(-c2ccccc2)n[nH]1)c1ccccc1 (stereo not drawn) | -9% | 29% | -11% | -8% | . | .
COc1ccc(/C=N/OCC(=O)Nc2nc3ccccc3s2)cc1OC | 1% | -1% | 50µM* | -2% | 17µM* | -13
O=C1/C(=C\c2ccc(O)cc2)SC(=S)N1c1cccnc1 | 2% | -12% | ? | ? | -6% | -6
O=C(O)c1ccc(/C=N/NC(=S)NCCN2CCOCC2)cc1 | 0% | 27% | 32µM* | -5% | -8% | 3
COCc1n[nH]c(=S)n1-c1cccc2ccccc12 | -10% | 17% | 20µM* | 0% | -7% | .
CCn1nnnc1SCC(=O)N1CCCc2ccccc21 | -2% | -10% | ? | -3% | 27µM* | -3
COc1ccc(C2=[N+](C)CCn3cccc32)c(OC)c1 | -18% | ? | 18µM* | -34% | -21% | -15
CC(=O)Nc1ccc(NS(=O)(=O)c2ccc(C)cc2)c([N+](=O)[O-])c1 | -4% | 11% | -6% | -18% | -18% | 6
CCOCCCn1c(=NC(=O)c2cccnc2)c(C(=O)OCC)cc2c(=O)n3ccccc3nc21 | -14% | 10% | 50µM*! | -27% | 19µM*! | 28
